In ChEMBL document CHEMBL3988442, “University of Dundee, Small-Polar-MMV Screening Library” (2021):
For some assays here: Measured potencies and affinities stand elsewhere.

Experiments:
Parameters in all cases: scale not given: direction of the effect not stated beside the values
[1] = molecular target: Protein translocase subunit SecA (Escherichia coli (strain K12)) (UniProt P10408); test: Assay to Identify E. coli SecA ATPase Inhibitors; type: functional; details: 30 µM
[2] = molecular target: T1, Ubiquitin-activating enzyme e1, putative (Leishmania donovani (strain BPK282A1)) (UniProt E9BSI1); test: Leishmania donovani Ubiquitin Activating Enzyme (LdE1); type: functional; details: 30 µM
T1 sequence (whole entry): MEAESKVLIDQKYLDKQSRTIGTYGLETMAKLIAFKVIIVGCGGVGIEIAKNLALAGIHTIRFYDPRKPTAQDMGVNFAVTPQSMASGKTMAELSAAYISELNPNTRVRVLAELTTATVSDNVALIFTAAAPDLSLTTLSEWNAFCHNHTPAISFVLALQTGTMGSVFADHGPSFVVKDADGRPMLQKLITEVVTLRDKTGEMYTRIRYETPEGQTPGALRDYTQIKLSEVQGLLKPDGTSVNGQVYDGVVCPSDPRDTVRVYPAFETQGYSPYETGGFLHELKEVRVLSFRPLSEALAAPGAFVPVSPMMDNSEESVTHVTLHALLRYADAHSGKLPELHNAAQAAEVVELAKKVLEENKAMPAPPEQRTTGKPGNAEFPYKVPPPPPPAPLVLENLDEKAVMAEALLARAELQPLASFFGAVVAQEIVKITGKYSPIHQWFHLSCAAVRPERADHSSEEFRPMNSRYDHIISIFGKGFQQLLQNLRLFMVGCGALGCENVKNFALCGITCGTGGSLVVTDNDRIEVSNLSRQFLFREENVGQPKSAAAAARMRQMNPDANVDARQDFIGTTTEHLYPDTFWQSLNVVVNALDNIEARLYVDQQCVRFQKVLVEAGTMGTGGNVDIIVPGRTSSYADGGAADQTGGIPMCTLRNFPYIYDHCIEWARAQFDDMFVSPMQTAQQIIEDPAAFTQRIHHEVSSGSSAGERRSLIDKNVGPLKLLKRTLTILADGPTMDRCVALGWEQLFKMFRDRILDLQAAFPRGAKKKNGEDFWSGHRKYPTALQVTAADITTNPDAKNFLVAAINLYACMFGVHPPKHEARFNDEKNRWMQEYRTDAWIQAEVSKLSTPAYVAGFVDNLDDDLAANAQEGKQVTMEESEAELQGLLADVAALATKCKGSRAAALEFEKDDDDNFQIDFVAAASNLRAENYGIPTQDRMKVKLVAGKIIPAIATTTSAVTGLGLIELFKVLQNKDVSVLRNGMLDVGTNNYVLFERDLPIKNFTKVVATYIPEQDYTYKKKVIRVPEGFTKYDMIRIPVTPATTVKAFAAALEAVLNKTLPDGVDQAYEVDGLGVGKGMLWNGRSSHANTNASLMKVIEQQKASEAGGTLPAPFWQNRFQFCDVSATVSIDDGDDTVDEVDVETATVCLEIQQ

[3] = molecular target: AMP-activated protein kinase, AMPK (Homo sapiens) (UniProt P54646+O43741+P54619+Q9UGJ0+Q9Y478+Q13131+Q9UGI9); test: AMP-dependent Kinase enzyme assay. An in vitro enzyme assay that detects ADP turnover that is directly proportional to AMPK activity. This uses naive AMPK that is activated during the assay with MK-8722; type: functional; details: 30 µM
[4] = molecular target: Sialic acid-binding Ig-like lectin 9 (Homo sapiens) (UniProt Q9Y336); test: Hs-Siglec9 ALPHAscreen SOP 20170721; details: 10 µM
Sequence of Sialic acid-binding Ig-like lectin 9 (Homo sapiens) (Q9Y336 whole entry): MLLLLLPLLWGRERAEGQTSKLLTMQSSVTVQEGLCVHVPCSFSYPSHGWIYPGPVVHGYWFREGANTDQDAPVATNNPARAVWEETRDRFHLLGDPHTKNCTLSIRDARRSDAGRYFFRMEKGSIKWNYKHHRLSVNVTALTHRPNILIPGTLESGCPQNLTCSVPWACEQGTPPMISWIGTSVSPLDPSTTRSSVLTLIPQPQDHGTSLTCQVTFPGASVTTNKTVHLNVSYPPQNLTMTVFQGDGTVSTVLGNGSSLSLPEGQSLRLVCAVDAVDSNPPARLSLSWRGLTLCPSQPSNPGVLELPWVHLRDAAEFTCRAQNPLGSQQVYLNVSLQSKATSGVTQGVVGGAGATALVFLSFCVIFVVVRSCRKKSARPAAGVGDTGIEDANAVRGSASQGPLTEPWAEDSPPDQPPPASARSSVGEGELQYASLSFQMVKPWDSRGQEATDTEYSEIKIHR

Trypanosoma cruzi = test: Trypanosoma cruzi phosphomannomutase and mannose-1-phosphate guanylyltransferase assay; type: functional; details: 10 µM
[5] = molecular target: T2, Arginase-2, mitochondrial (Homo sapiens) (UniProt P78540); test: in vitro enzyme assay to detect the production of urea directly proportional to the activity of Arginase II; type: functional; details: 33.3 µM; note: in the data most compounds retested in dose-response had high values
T2 sequence (whole entry): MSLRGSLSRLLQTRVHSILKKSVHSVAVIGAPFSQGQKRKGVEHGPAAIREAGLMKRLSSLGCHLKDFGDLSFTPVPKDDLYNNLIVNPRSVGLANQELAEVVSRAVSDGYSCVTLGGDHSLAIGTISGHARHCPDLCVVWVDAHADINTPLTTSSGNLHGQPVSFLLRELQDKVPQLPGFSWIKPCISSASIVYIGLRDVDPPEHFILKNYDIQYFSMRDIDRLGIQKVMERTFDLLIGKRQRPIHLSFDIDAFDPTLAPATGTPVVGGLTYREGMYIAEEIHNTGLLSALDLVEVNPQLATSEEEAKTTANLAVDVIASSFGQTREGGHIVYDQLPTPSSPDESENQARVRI

[6] = molecular target: T3, Proteasome subunit beta (Trypanosoma cruzi) (UniProt O96673); test: Trypanosoma cruzi proteasome chymotrypsin-like activity (TcProtChymo) assay.; note: in the data most compounds retested in dose-response had high values; type: functional; details: 9.37 µM
T3 sequence (whole entry): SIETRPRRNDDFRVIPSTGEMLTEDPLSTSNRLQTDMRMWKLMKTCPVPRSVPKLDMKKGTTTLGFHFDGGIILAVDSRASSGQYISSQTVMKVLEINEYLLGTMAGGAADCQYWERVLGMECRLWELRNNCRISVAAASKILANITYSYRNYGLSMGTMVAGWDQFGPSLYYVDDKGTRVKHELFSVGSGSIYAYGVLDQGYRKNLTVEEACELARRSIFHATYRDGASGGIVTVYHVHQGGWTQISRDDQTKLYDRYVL

Homo sapiens = organism: Homo sapiens; test: To identify inhibition of the IFN signalling (Jak-Stat) pathway via expression of an eGFP reporter gene under the control of an IFN-stimulated response element (ISRE) containing MxA promoter.; type: functional; details: 30 µM
[7] = molecular target: T4, Tyrosyl-tRNA synthetase, putative (Trypanosoma cruzi (strain CL Brener)) (UniProt Q4DSP6); test: Trypanosoma cruzi tyrosyl tRNA synthetase (TcYRS) _High Tyrosine SOP; type: functional; details: 30 µM; note: in the data most compounds retested in dose-response had high values
T4 sequence (whole entry): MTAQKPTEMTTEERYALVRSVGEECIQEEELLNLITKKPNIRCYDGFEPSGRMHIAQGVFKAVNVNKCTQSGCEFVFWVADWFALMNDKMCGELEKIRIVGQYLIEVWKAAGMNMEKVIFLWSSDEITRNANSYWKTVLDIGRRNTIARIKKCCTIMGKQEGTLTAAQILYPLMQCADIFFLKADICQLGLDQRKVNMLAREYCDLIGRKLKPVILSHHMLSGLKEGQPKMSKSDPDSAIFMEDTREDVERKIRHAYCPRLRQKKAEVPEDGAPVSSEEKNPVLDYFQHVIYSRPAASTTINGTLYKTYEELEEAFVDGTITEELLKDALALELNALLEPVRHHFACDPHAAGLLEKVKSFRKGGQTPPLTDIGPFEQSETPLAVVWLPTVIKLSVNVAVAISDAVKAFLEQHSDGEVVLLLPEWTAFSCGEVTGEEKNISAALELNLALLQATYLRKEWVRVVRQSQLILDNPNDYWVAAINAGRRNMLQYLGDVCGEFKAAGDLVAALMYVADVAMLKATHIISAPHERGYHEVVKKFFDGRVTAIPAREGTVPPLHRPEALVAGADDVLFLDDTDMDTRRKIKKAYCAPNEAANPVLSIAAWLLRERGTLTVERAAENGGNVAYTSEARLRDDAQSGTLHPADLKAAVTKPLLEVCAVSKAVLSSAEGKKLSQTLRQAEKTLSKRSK

[8] = molecular target: T4, Tyrosyl-tRNA synthetase, putative (Trypanosoma cruzi (strain CL Brener)); test: Trypanosoma cruzi tyrosyl tRNA synthetase (TcYRS) SOP; type: functional; details: 30 µM
[9] = molecular target: Chromo domain-containing protein 1 (Saccharomyces cerevisiae (strain ATCC 204508 / S288c) (Baker's yeast)) (UniProt P32657); test: ScCHD-1 Enzyme Inhibition Assay; type: functional; details: 30 µM; note: in the data most compounds retested in dose-response had high values
Sequence of Chromo domain-containing protein 1 (Saccharomyces cerevisiae (strain ATCC 204508 / S288c) (Baker's yeast)) (P32657 whole entry, the tested form may be a part): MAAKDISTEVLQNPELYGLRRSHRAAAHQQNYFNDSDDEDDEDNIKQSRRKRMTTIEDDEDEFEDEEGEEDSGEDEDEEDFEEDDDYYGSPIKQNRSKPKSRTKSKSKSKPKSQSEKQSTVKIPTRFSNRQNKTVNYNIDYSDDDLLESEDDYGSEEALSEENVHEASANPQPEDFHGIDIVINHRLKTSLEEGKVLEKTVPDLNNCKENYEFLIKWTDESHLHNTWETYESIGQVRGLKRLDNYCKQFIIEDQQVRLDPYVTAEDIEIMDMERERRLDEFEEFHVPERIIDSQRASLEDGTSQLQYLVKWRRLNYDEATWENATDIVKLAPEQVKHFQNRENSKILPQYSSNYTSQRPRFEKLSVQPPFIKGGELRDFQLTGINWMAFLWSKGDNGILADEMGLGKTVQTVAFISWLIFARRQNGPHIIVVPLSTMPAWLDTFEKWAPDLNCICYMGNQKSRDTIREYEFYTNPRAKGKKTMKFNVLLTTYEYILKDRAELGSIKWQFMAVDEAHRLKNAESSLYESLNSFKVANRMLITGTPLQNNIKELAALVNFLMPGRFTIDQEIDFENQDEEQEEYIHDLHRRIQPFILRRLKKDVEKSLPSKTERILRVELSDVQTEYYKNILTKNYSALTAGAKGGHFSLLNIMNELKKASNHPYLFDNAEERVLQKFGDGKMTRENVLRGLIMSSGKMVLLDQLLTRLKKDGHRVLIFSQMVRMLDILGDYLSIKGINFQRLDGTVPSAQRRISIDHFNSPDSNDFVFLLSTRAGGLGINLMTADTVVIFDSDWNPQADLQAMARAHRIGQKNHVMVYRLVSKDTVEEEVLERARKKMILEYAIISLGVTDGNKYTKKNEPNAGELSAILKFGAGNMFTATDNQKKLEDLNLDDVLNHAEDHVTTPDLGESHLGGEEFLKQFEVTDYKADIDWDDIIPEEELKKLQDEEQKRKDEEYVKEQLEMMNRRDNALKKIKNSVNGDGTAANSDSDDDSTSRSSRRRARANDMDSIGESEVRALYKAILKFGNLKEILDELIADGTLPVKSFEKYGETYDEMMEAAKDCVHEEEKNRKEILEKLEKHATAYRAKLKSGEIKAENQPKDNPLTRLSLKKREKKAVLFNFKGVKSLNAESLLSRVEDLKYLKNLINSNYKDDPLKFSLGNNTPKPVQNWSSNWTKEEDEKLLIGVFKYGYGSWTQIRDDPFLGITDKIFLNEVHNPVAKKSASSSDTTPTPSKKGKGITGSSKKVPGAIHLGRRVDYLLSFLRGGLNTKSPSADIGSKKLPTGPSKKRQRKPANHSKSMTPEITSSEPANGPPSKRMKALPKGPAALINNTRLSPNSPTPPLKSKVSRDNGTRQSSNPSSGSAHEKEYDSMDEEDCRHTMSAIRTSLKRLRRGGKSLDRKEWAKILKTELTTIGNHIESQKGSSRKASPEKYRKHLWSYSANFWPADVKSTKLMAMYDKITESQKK

Sequence of Protein translocase subunit SecA (Escherichia coli (strain K12)) (P10408 whole entry): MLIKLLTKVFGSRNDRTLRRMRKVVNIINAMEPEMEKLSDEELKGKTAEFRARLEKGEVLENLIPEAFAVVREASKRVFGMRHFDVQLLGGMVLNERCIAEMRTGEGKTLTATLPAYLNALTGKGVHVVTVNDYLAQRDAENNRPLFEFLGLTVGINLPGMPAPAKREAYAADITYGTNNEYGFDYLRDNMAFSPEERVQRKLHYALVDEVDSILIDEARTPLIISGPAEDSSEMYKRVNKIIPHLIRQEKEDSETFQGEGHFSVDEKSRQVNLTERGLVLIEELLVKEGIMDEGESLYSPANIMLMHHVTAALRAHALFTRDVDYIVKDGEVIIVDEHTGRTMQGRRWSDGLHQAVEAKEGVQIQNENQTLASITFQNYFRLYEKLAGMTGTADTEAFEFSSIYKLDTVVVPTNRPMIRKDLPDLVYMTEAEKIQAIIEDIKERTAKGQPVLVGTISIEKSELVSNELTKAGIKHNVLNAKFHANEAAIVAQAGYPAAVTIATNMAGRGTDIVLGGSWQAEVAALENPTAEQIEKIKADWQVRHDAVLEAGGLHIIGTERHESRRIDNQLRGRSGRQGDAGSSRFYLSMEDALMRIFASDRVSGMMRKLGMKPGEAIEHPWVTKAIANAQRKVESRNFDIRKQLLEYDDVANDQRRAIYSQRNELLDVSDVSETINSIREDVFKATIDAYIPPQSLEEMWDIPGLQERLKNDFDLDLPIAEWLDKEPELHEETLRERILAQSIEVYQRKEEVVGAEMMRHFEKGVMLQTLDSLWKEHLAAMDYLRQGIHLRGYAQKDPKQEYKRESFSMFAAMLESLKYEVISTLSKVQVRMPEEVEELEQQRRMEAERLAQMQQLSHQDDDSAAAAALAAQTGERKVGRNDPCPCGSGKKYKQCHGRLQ

| Compound | Percent Effect [1] [%] | Percent Effect [2] [%] | Percent Effect [3] [%] | Percent Effect [4] [%] | Percent Effect (Trypanosoma cruzi) [%] | Percent Effect [5] [%] | Percent Effect [6] [%] | Percent Effect (Homo sapiens) [%] | Percent Effect [7] [%] | Percent Effect [8] [%] | Percent Effect [9] [%] |
| --- | --- | --- | --- | --- | --- | --- | --- | --- | --- | --- | --- |
| COc1ccc(-c2noc(C(=O)NCCN3CCCCC3)n2)cc1OC | -7.28 | 14.7 | -14.8 | 5.74 | 8.25 | -18.8 | 1.85 | 6.7 | 3.17 | -5.13 | -13.9 |
| Cc1ncc(C(=O)N2C[C@H]3CC[C@@H]2CN(S(=O)(=O)N(C)C)C3)c(C)n1 | -2.89 | 16 | -1.8 | 16.2 | 2.82 | 27.6 | 17.3 | 1.16 | 7.1 | 16.1 | -6.2 |
| CCc1ccccc1-n1nnc(C(=O)O)c1-c1ccccn1 | -2.26 | 13.2 | 1.03 | -0.0352 | 1.85 | 1.18 | 23.5 | -17.6 | 4.25 | 13 | -6.21 |
| CC(C)CN1C(=O)c2ccc(C(=O)NCCc3c[nH]cn3)cc2C1=O | -1.59 | -1.33 | 14.6 | 3.62 | -7.07 | -9.68 | 8.87 | -4.06 | 5.29 | 5.13 | -5.85 |
| Cc1nc(CN(C)C2CCN(Cc3nc4ccccc4s3)C2)no1 (configuration not stated) | -6.59 | 5.26 | -8.48 | 14.1 | 4.95 | 1.8 | 3.81 | -14.2 | 10.3 | 25.9 | -8.21 |
| CC(C)c1nc(CC(=O)Nc2nc(CN3CCCCCC3)cs2)cs1 | -2.6 | -15.6 | -8.27 | -10.6 | 13.8 | -4.84 | 4.61 | 1.12 | 10.5 | 23.5 | -15.2 |
| CCOCC1CN(C(=O)CS(C)(=O)=O)Cc2cnn(C)c21 (configuration not stated) | -1.67 | 2.67 | -16.6 | 8.66 | -3.28 | -11.3 | 4.27 | 1.39 | 2.08 | 2.5 | -6.62 |
| Cc1nc(NCCc2ccc(Cl)cc2)cc(C(=O)N2CCOCC2)n1 | 0.862 | 5.2 | -3.84 | 11.5 | 3.64 | -44.1 | 9.98 | 23.7 | 7.53 | 16.1 | -2.1 |
| O=C(CN1CCCC1Cn1cncn1)NCCc1c(F)cccc1F (configuration not stated) | -9.37 | 18.4 | -9.7 | 10.3 | 11.9 | 0.719 | 7.36 | -5.35 | 5.42 | 18.5 | -10.6 |
| NC(=O)NCCC(=O)NCc1cccnc1N1CCc2ccccc2C1 | -1.28 | 18.9 | -5.95 | 12.4 | 6.75 | -3.23 | 4.89 | 1.04 | 7.53 | 23.5 | -7.12 |
| CC1CCN(CCCNS(=O)(=O)c2cccc(F)c2)CC1 | -4.57 | 7.79 | 0.601 | 5.46 | -2.46 | -13.8 | 0.166 | -11.1 | 5.38 | 13.6 | -2.91 |
| COCC1CN(Cc2ccc(C)o2)Cc2nnn(CC3CC3)c21 (configuration not stated) | -3.94 | 2.6 | 4.37 | 2.36 | -2.46 | 2.76 | 0.832 | -1.19 | -2.15 | -1.24 | 5.36 |
| CC(C)CNC(=O)[C@H]1CCS(=O)(=O)[C@@H]2CN(Cc3ccc(Cl)cc3)C[C@H]12 | -2.67 | 2.7 | -1.66 | -4.02 | 1.17 | 2.5 | 22.7 | -6.94 | 11.9 | 13.4 | -1.05 |
| CCOc1cccc(C(=O)NCCC(=O)Nc2ccncc2)c1 | -1.91 | -5.26 | 3.2 | -0.438 | -2.43 | 8.28 | 13.7 | 3.36 | 4.25 | 10.4 | -3.67 |
| CN(Cc1ccncc1)C(=O)Nc1cnn(CC2CCCO2)c1 (configuration not stated) | 0.7 | 5.41 | -6.68 | -2.66 | -3.67 | 0.952 | 20 | 17.6 | -1.59 | 2.44 | -5.74 |
| Cc1cc(C)n(CC2CCCN2C(=O)CCCc2ccccn2)n1 (configuration not stated) | -6.25 | 2.63 | 5.48 | 0.753 | -3.76 | 2.68 | 10.9 | 16.9 | 1.47 | 4.88 | -3.06 |
| CC(C)Oc1cccc(CNC(=O)NC(C)(C(=O)O)c2ccco2)c1 (configuration not stated) | -2.82 | 13.2 | -1.29 | 13.7 | 3.08 | -1.08 | -2.79 | -7.9 | 9.36 | 18.5 | -0.593 |
| CN1CCCC(Cc2ccnc3ccncc23)CC1 (configuration not stated) | -5.09 | -1.35 | 2.02 | 0.644 | -0.988 | -2.09 | -0.312 | 3.76 | 2.15 | -1.3 | 4.65 |
| Cc1nc(C)n(C2CCCN(C(=O)c3ccccc3C)C2)n1 (configuration not stated) | -0.244 | 18.2 | -0.257 | -8.82 | -0.881 | 7.37 | 12.5 | 12.5 | 7.62 | 11.8 | -10 |
| COCC1Cn2nnc(-c3cnn(C)c3)c2CN1Cc1ccc(C)s1 (configuration not stated) | -0.562 | 10.8 | 12 | -1.82 | 1.37 | 18.3 | -0.0845 | 48.1 | 6.93 | 6.1 | -4.26 |
| Cn1nc(C2CCCN(Cc3ccsc3)C2)c2nccnc21 (configuration not stated) | -0.97 | 9.46 | 11.9 | -2.94 | -2.37 | -0.696 | 4.68 | 3.34 | 1.07 | 6.49 | -19.8 |
| CSCC(CCO)NC(=O)Nc1cc(Br)ccc1C (configuration not stated) | 0.198 | 5.48 | 11.7 | 4.67 | 2.35 | 4.09 | 15.6 | -12 | 1.07 | 5 | 106 |
